Data as given in PubChem BioAssay.
Values joined by “and” are separate entries in the source; they are usually repeats but may differ in a detail not shown here. Identical values can stand only once. Some compounds were tested as several samples or in several runs, with calls that do not always agree. Active and inactive are the calls of the source. Unless noted, the rule behind the calls is not given here.

Tests used:
[1] = system: Wnt5a (protein binding on small-molecule microarray); assay: Wnt5a binders on small-molecule microarray, primary screen, biophysical, 635/667 nm fluorescence (AID 1142); conditions: 635 nm fluorescence, higher = more signal;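 note: fluorescence read at 667 nm with signal to noise per printed feature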
[2] = cell viability in Huh7 cells, primary screen, cytotoxicity control for HCV replication inhibitor project, CellTiter-Glo luminescence, basal, 48 h (AID 1143); conditions: Huh7 HCV replicon, higher = more signal, called active from +8 up or from −8 down;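 note: Huh7 hepatoma cells carrying a hepatitis C replication reporter with no stimulus; test concentration not given here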
[3] = P. aeruginosa biofilm formation inhibitors, primary screen, PAO1 strain, BacTiter-Glo luminescence, LB-PBS (AID 1144); conditions: 12 h, higher = more signal
[4] = CREB reporter modulators without forskolin, primary screen, cell-based, PC12, CRE-LacZ reporter, unstimulated (AID 1145); conditions: no forskolin, luminescence, 4.5 h, higher = more signal, called active from +8 up or from −8 down
[5] = CREB reporter modulators under forskolin, primary screen, cell-based, PC12, CRE-LacZ reporter, forskolin-stimulated (AID 1146); conditions: luminescence, 4.5 h, higher = more signal, called active from +8 up or from −8 down;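 note: PC12 cells with 6xCRE LacZ reporter stimulated by forskolin 10 µM; beta-galactosidase reporter signal reflecting CREB driven transcription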
[6] = target: Streptavidin (Streptomyces avidinii) (UniProt P22629); assay: streptavidin binders on small-molecule microarray, primary screen, artefact control for SMM compound annotation, biophysical, 635/667 nm fluorescence (AID 1147); conditions: streptavidin binding, higher = more signal;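 note: signal reflects streptavidin binding to arrayed compounds as a control protein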
Sequence of Streptavidin (Streptomyces avidinii) (P22629 whole entry, looked up): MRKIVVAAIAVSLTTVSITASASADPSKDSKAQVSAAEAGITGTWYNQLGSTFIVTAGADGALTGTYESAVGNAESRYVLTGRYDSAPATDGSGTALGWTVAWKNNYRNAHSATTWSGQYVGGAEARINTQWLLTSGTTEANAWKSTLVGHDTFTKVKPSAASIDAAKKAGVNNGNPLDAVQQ

[7] = small-molecule binders of probe aInhba, primary screen, biochemical, small-molecule microarray, 635/667 nm fluorescence (AID 1148); conditions: higher = more signal;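 note: score merges 667nm spot fluorescence with signal-to-noise for antibody binding to printed compounds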
Torsin-1A (Homo sapiens) [8] = target: Torsin-1A (Homo sapiens) (UniProt O14656); assay: torsin A binders from cell lysate, primary screen, small-molecule microarray, wild-type, 635/667 nm (AID 1149); conditions: COS7 hTOR1A-WT lysate, 635 nm fluorescence, higher = more signal
Sequence of Torsin-1A (Homo sapiens) (O14656 whole entry, looked up): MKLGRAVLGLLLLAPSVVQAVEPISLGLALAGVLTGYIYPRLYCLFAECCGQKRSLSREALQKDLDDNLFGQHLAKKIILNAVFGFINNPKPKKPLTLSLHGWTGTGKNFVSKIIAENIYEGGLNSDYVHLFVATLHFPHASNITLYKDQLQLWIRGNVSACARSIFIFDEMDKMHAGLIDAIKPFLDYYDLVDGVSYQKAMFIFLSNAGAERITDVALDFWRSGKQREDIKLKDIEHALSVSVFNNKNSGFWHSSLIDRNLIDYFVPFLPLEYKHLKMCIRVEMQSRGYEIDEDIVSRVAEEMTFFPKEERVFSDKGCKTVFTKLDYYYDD

Torsin-1A (Homo sapiens) [9] = target: Torsin-1A (Homo sapiens) (UniProt O14656); assay: small-molecule binders of mutant TOR1A in lysate, primary screen, cell lysate, small-molecule microarray, COS7 lysate, 635/667 nm fluorescence (AID 1150); conditions: COS7 hTOR1A mutant lysate, 635 nm fluorescence, higher = more signal;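 note: score pools 667 nm emission and signal to noise measuring lysate protein binding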
[10] = system: Sonic hedgehog protein (Shh); assay: small-molecule binders of Shh protein, primary screen, biochemical, small-molecule microarray, 635/667 nm fluorescence (AID 1151); conditions: small-molecule microarray binding, 635 nm fluorescence; higher = more signal;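 note: Shh protein binding to compounds spotted on small-molecule microarray slides; score combines spot fluorescence intensity with signal-to-noise across triplicate slides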

| SMILES | composite z-score [1] | z-score [2] | z-score [3] | z-score [4] | z-score [5] | composite z-score [6] | composite z-score [7] | composite z-score (Torsin-1A (Homo sapiens) [8]) | composite z-score (Torsin-1A (Homo sapiens) [9]) | composite z-score [10] |
| --- | --- | --- | --- | --- | --- | --- | --- | --- | --- | --- |
| CON(C)C(=O)c1nnc2c3ccccc3n(S(=O)(=O)c3ccc(C)cc3)c2n1 | 0.26 and 0.335 | 0.24 (inactive) and 0.0218 (inactive) | 1.36 (inactive) and 0.0837 (inactive) | 1.37 (inactive) and 1.28 (inactive) | -0.0387 (inactive) and -0.484 (inactive) | 1.31 and 1.67 | 0.0543 and -0.0018 | 0.201 and 1.19 | 0.492 and 1.11 | 0.642 and 1.22 |
| CC(C)[Si]1(C(C)C)OCc2cc(CCCc3cc4c(c(CCc5ccccc5)n3)[Si](C(C)C)(C(C)C)OC4)nc(CCc3ccccc3)c21 | 0.0898 and 0.0154 | -0.871 (inactive) and 0.114 (inactive) | 0.0644 (inactive) | 0.731 (inactive) and 0.469 (inactive) | -0.315 (inactive) and 0.352 (inactive) | -0.59 and 0.473 | -0.0791 and 0.0442 | -0.473 and 0.21 | 0.0547 and 0.39 | 0.405 and 0.595 |
| C=CCN(C(=O)C(c1cccs1)N(C(=O)/C=C\C(=O)O)c1c(Cl)cccc1CO)C(C)(C)C (stereo not given) | -1.15 and -1.26 | 0.389 (inactive) and 0.124 (inactive) | 0.933 (inactive) and 1.26 (inactive) | 0.325 (inactive) and 0.471 (inactive) | -0.386 (inactive) and -0.514 (inactive) | -1.61 and -1.09 | -0.341 and -0.164 | -3.44 and -4.12 | -3.15 and -2.91 | -1.98 and -2.58 |
| C=C[C@H](C)[C@H](O)c1ccc(O)c2ccccc12 | -0.455 and 0.247 | -1.69 (inactive) and 0.651 (inactive) | -0.143 (inactive) and -0.287 (inactive) | 0.833 (inactive) and 1.94 (inactive) | 1.13 (inactive) and -0.456 (inactive) | -0.663 and -0.935 | -0.206 and -0.182 | -1.49 and -0.75 | -0.0641 and 0.204 | 0.153 and 1.7 |
| CC(C)C(=O)N[C@@H]1CCCN1C(=O)C=Cc1ccccc1 | -0.0494 | 0.135 (inactive) | 1.06 (inactive) | 0.56 (inactive) | 0.685 (inactive) | 0.504 | -0.0216 | 0.841 | 0.448 | 0.605 |
| C[N+](C)(C)CCCCCCNC(=O)[C@H]1C[C@H]2C(=O)N[C@@H](CCCC[N+](C)(C)C)C(=O)N2[C@H]1c1cccc(OCCO)c1 | 0.138 and 0.215 | -0.153 (inactive) and 0.0096 (inactive) | -0.454 (inactive) and 0.221 (inactive) | -0.532 (inactive) and -1.09 (inactive) | 0.323 (inactive) and -0.622 (inactive) | -0.621 and 0.0935 | 0.298 and 0.135 | 0.765 and 1.27 | 1.11 and 0.354 | 1.98 and 1.79 |
| COC(=O)C1=C(C)N(Cc2ccccc2)[C@]23O[C@](C(=O)OC)(C(=O)N2[C@@H]1c1ccccc1)[C@@H](C(=O)OC)[C@H]3C(=O)OC | -0.13 and 0.206 | 0.36 (inactive) and 0.333 (inactive) | -0.754 (inactive) and 0.0472 (inactive) | 0.745 (inactive) and -0.487 (inactive) | -0.998 (inactive) and -0.909 (inactive) | -0.895 and -0.188 | -0.188 and -0.218 | -0.0921 and 0.481 | -0.107 and 0.299 | -0.652 and 0.611 |
| C=CCN(C(=O)C(c1cccs1)N(C(=O)/C=C\C(=O)O)c1ccc(CCO)cc1)C(C)(C)C (stereo not given) | -0.156 and -1.27 | -0.243 (inactive) and 0.38 (inactive) | -0.638 (inactive) and 0.984 (inactive) | -0.0859 (inactive) and 0.597 (inactive) | 0.332 (inactive) and -0.439 (inactive) | -0.298 and -0.966 | -0.154 and -0.227 | -0.603 and -2.33 | 1.56 and -2.14 | -0.754 and -1.36 |
| COC(=O)C1=C(C)N(Cc2ccccc2)[C@]23O[C@](C(=O)OC)(C(=O)N2[C@@H]1c1ccccc1)[C@H]1CCCC(=O)[C@H]13 | 0.04 and -0.0686 | -3.29 (inactive) and -2.24 (inactive) | -0.375 (inactive) and -1.01 (inactive) | 0.563 (inactive) and 2.64 (inactive) | -0.771 (inactive) and -0.693 (inactive) | 0.3 | 0.114 and -0.018 | 0.165 and 0.434 | 0.815 and 0.262 | 0.396 and 0.436 |
| CN1C(=O)C2CC=C([C@H]3Oc4ccccc4S(=O)(=O)N4CCC[C@@H]34)CC2C1=O (stereo not given in full) | -0.0808 and 0.53 | 0.0836 (inactive) and -0.243 (inactive) | -0.129 (inactive) and -0.419 (inactive) | -1.32 (inactive) and -0.327 (inactive) | 0.123 (inactive) and 0.707 (inactive) | -0.0329 and -0.212 | -0.0963 and -0.0874 | -0.0871 and -0.296 | 0.075 and -0.165 | -0.306 and -0.272 |
| C=CCN(Cc1ccccc1)C(=O)C1N(CCOCCO)C(=O)C2C(C(=O)O)C3C=CC21O3 (stereo not given) | -0.0792 and -1.24 | -2.27 (inactive) and 0.247 (inactive) | -0.0168 (inactive) | -0.484 (inactive) and -0.753 (inactive) | -0.347 (inactive) and -0.736 (inactive) | -1.36 and -1.24 | -0.282 and -0.0645 | -2.62 and -3.49 | -1.89 and -3.16 | -1.64 and -2 |
| C=CCN1C(=O)[C@]2(O[C@H](CCn3cc(CCO)nn3)[C@@H]([Si](C)(C)c3ccc(OC)cc3)[C@@H]2C)c2cc(N3C(=O)c4cccc5cccc3c45)ccc21 | 0.684 and 0.279 | -8.04 (active) and -7.97 (inactive) | -0.475 (inactive) and -0.111 (inactive) | 29.7 (active) and 37.9 (active) | -4.15 (inactive) and -3.89 (inactive) | 0.377 and 0.732 | -0.0719 and -0.0986 | 0.317 and 0.0769 | 0.398 and 0.254 | 1.21 and 1.38 |
| CCC[C@@H]1C[C@@]1(CCC)[C@@H](NC(=O)c1ccc(-c2ccccc2)cc1)c1cccc(Cl)c1 | 0.585 and -0.0434 | -2.34 (inactive) and -1.18 (inactive) | -0.439 (inactive) and -0.623 (inactive) | 0.394 (inactive) and -0.568 (inactive) | 0.0069 (inactive) and -0.151 (inactive) | -0.475 and 0.378 | 1.13 and -0.0011 | 0.286 and -0.411 | 0.322 and 0.104 | -0.032 and -0.684 |
| CCN1C(=O)[C@H]2[C@H]3[C@H](O)[C@H](O)CC(=NNC(=O)OCc4ccc(OC)cc4)[C@H]3CC[C@H]2C1=O | 0.153 | -0.0769 (inactive) | 0.619 (inactive) | 0.344 (inactive) | -0.287 (inactive) | 0.398 | 0.124 | 0.275 | -0.023 | -0.121 |
| COC(=O)CC=C[C@@H](C)[C@@H](CO)NS(=O)(=O)c1ccc(C)cc1 | 0.234 and 0.125 | 0.577 (inactive) and -0.18 (inactive) | 0.773 (inactive) and -0.379 (inactive) | 1.1 (inactive) and 0.288 (inactive) | -0.196 (inactive) and -0.693 (inactive) | -0.183 and 0.469 | -0.05 and 0.0248 | 0.448 and 0.478 | 0.32 and 1.08 | 0.759 and 1.44 |
| C=C[C@H](OC)[C@@H](O)c1ccc(O)c(F)c1 | -0.542 and -1.18 | -0.217 (inactive) and -0.324 (inactive) | -0.263 (inactive) and -1.21 (inactive) | 1.53 (inactive) and 0.353 (inactive) | 1.41 (inactive) and 0.473 (inactive) | -1.42 and -1.09 | -0.409 and -0.32 | -1.55 and -3.36 | -1.77 and -2.26 | -1.28 and -0.249 |
| CCN1C(=O)[C@H]2[C@H]3[C@H](O)[C@H](O)CC(=NOC)[C@@H]3CC[C@H]2C1=O | -0.254 | 0.359 (inactive) | -1.16 (inactive) | -1.12 (inactive) | -0.154 (inactive) | -0.125 | -0.0762 | -0.477 | -0.115 | -0.13 |
| CO[C@H]1COC(=O)[C@H](C)NC(=O)CC=C[C@@H](C)[C@H](OC)COC(=O)CC=C[C@@H]1C | 0.155 | 0.0447 (inactive) | -0.506 (inactive) | 1.51 (inactive) | -0.41 (inactive) | 0.14 | -0.237 | 1.85 | 1.81 | 1.62 |
| COC(=O)c1c2oc(c1C(=O)OC)C(=O)N[C@@H](Cc1ccccc1)Cn1cc(nn1)C1(CCCCC1)NC(=O)N[C@H](CO)CC2 | 0.547 and 0.189 | -0.237 (inactive) and -0.109 (inactive) | -1.23 (inactive) and -0.509 (inactive) | 0.484 (inactive) and 3.25 (inactive) | -0.635 (inactive) and -0.0904 (inactive) | 0.216 and 0.517 | 0.271 and -0.103 | 0.212 and 0.403 | -0.0506 and 0.489 | 1.28 and 0.781 |
| CO[C@H]1COC(=O)CC=C[C@@H](C)COC(=O)[C@H](CCSC)NC(=O)CC=C[C@@H]1C | 0.748 and 0.382 | -1.11 (inactive) and -1.94 (inactive) | -0.2 (inactive) | -0.473 (inactive) and 0.882 (inactive) | -0.367 (inactive) and -0.742 (inactive) | -0.909 and -1.04 | -0.0645 and -0.341 | 3.27 and 3.04 | 3.74 and 3.09 | 1.74 and 2.35 |
| C=CCN(CCCC)C(=O)C(c1cccs1)N(C(=O)/C=C\C(=O)O)c1ccc(CCO)cc1 (stereo not given) | -0.118 and -0.341 | 0.197 (inactive) and 0.617 (inactive) | -0.568 (inactive) and 0.123 (inactive) | -0.0818 (inactive) and 0.195 (inactive) | -0.21 (inactive) and -0.185 (inactive) | -0.874 and -1.49 | -0.195 and -0.331 | -1.2 and -3.21 | -2.35 and -1.52 | -0.463 and -1.18 |
| C=C[C@@H](C)[C@@H](O)c1ccc(OCCO)cc1 | -1.29 and -1.06 | -0.295 (inactive) and -0.245 (inactive) | -0.828 (inactive) and -0.12 (inactive) | 0.105 (inactive) and 1.46 (inactive) | -0.466 (inactive) and -0.637 (inactive) | -1.1 and -0.908 | -0.312 and -0.213 | -3.3 and -3.39 | -2.66 and -2.95 | -1.39 and 0.319 |
